# Bioassay records: PubChem, several laboratories
# A selection: hits, their analogues and other compounds. The true share with any hit is near 4.1%.
# MEKK3 PB1 HTS: modulators of MEKK3-MEK5 PB1 binding, primary screen, biochemical, wildtype MEKK3, multiplex bead flow cytometry, Alexa488-MEK5; bead-based flow cytometry, Alexa488-MEK5 binding to MEKK3; actives lie on both sides; 0 = blocked by unlabeled MEK5, 100 = vehicle; binding response (% of control), % at 10 µM; 290,000 tested, 1.4% active; AID 1529, 2009;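 active = binding response more than 3 SD above or below the average of its plate-row segment, actives on both sides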;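 also: Alexa488 bead fluorescence after subtracting the streptavidin-only scavenger bead signal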
# Target sequence (Q99759 whole entry, looked up): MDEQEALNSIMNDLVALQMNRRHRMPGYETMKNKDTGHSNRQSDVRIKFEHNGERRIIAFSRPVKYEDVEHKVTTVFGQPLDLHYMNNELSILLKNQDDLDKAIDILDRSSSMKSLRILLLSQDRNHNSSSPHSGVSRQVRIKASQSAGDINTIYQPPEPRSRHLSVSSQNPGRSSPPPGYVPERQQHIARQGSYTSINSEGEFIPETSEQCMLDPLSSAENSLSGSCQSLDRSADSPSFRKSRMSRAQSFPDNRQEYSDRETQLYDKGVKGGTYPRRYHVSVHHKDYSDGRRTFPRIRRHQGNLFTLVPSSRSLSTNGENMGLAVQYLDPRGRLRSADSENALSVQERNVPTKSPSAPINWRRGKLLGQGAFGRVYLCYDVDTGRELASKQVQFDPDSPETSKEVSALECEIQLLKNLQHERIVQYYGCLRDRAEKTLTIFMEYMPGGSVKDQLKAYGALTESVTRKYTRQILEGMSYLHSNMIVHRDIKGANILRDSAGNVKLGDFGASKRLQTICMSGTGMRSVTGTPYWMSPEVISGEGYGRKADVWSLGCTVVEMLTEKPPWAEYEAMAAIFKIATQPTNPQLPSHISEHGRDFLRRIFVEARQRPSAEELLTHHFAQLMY
# CHT allo act: CHT positive allosteric modulators, primary screen, cell-based, membrane potential dye, choline EC20. High affinity choline transporter 1 (Homo sapiens), Q9GZV3. CHT-expressing cells; hits give high values; LV-AA mutant CHT in HEK293 cells. B-score at 10 µM. 310,000 tested, 0.49% active. AID 488977, 2010;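 active = initial fluorescence not abnormally high and integrated response B-score, plate-corrected, over 3 SD above library mean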
# CHT inh: inhibitors of human choline transporter CHT; High affinity choline transporter 1 (Homo sapiens), Q9GZV3; CHT-expressing cells, membrane potential dye, choline response; hits give low values; B-score at 10 µM; 310,000 tested, 0.86% active; AID 488975, 2010;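 active = B-score over 3 SD under the library average, and starting fluorescence ratio not unusually high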;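 also: choline stimulus applied at its EC90 after an EC20 pre-addition; B-score computed on integrated fluorescence ratio after choline addition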
# MEKK2mut PB1 HTS: MEK5 binding signal on mutant MEKK2 PB1, primary screen, biochemical, multiplex bead flow cytometry, Alexa488-MEK5 | percent response, % at 10 µM | Alexa488-MEK5 binding to MEKK2 mutant | 290,000 tested, 0.35% active; in the data active = percent response above about 24%, passing the limit was not always enough
# MEKK2 WT-MEK5: modulators of MEK5 binding to wildtype MEKK2, primary screen, biochemical, multiplex bead flow cytometry, Alexa488-MEK5 | Mitogen-activated protein kinase kinase kinase 2 (Homo sapiens), Q9Y2U5 | Alexa488-MEK5 binding to MEKK2 WT; actives lie on both sides | binding response (% of control), % at 10 µM | 290,000 tested, 1.1% active | AID 1531, 2009; in the data active = binding response below about 67% or above about 130%
# Mot1-301 SUMO: yeast Mot1-301 growth rescue at high temperature, primary screen, SUMOylation pathway inhibitor project, S. cerevisiae, ATP luminescence, 38.5C. AID 2716, 2010. S. cerevisiae Mot1-301 growth rescue; percent above DMSO median, 100 means doubled. 320,000 tested, 1% active. growth rescue, % at 18.8 µM;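 active = every valid replicate shows activation above 250% relative to neutral control wells; inactive = the rest, any valid replicate at or below 250%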;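 also: OY570 slx delta 5 strain wells were the positive control but not used for scaling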
# The depositor's hits bear a star; i = inactive; . = no result shown; [ ] = remark or other dose.
SMILES,MEKK3 PB1 HTS,CHT allo act,CHT inh,MEKK2mut PB1 HTS,MEKK2 WT-MEK5,Mot1-301 SUMO
CCn1c(C)c(C)c2cc(C(=O)NCCN3CCCCCC3)ccc21,105,i,i,19,145*,24
CCOc1cc(NC(=O)CC(C)C)c(OCC)cc1NC(=O)CCn1nnc2ccccc21,100,i,i,1,105,-2
CC(C)(C)C(=O)/C=c1\s/c(=C\c2ccc(-c3ccc([N+](=O)[O-])cc3)o2)c(=O)n1CC(=O)NC(N)=O,111,i,i,396*,241*,26
Brc1ccc(OCc2ccccc2)c(CNCc2ccncc2)c1,101,i,i,4,103,262*
CC1CCN(CCCNC(=O)c2cc3c(s2)-c2ccccc2OC3)CC1,104,i,i,11,134*,-21
CN(Cc1ccc(Br)s1)C(=O)CNC(=O)c1ccc2c(c1)OCO2,.,.,.,.,.,1
Cc1cccc(C2=N/C(=C\c3cccs3)C(=O)O2)c1,101,i,i,7,101,13
CCNc1nc(-c2cc(C)n(Cc3ccco3)c2C)cs1,79,i,i,-29,-21*,3
CCOC(=O)/C(=C/c1ccc(OC(=O)c2ccccc2)cc1)C(C)=O,97,i,i,11,4.0*,-16
CC(C)N(CCn1c(=S)[nH]c2ccccc2c1=O)C(C)C,94,i,i,1,99,308*
CC(C)[C@H]1CN=C2N(C[C@H](C)NC(=O)CCC3CCCCC3)[C@H](Cc3ccc(O)cc3)CN21,112,i,i,11,112,-2
O=C(CCc1nnc2ccc(NCc3ccco3)nn12)Nc1ccc(F)cc1F,100,i,i,3,106,-8
O=C1CCCCCN1CP(=O)(O)CN1CCCCCC1=O,106,i,i,11,105,564*
COc1cccc(-c2c(NC(=O)c3ccco3)oc3ccccc3c2=O)c1,101,i,i,2,101,519*
CCC(=O)NC(c1cccs1)c1cc([N+](=O)[O-])c2cccnc2c1O (centres undefined),128*,i,i,0,110,60
Cc1cc(=O)oc2cc(OC(C)C(=O)Nc3ccc(N4CCCCC4)cc3)ccc12 (centres undefined),98,i,i,5,-1.0*,96
CC[C@H](C)[C@@H](NC(=O)O[C@@H]1C(=O)c2cc(Br)ccc2O[C@H]1c1ccc2c(c1)OCO2)C(=O)OC,78*[inhibitor],.,.,-4,95,.
Cc1c(S(=O)(=O)N2CCN(c3ccc(F)cc3)CC2)c(=O)n(C)c(=O)n1C,86,i,i,-1,89,-3
CN(C)CCCN(C(=O)CCc1ccccc1)c1nc2c(F)cccc2s1,98,i,i,-1,118,85
O=C1OC(/C(=C\Nc2ccc(F)cc2F)[N+](=O)[O-])c2ccccc21 (centres undefined),100,i,i,-3,96,304*
CC(=O)Nc1ccc2c(c1)N(C(C)=O)c1ccccc1CC2,92,i,i,-3,94,-24
C#CCOCCOCCOCCNc1nc(N2CCN(C(=O)[C@H](CCCCN)n3cc(C(N)COC(=O)C(F)(F)F)nn3)CC2)nc(N2CCN(C(=O)[C@H](CCCCN)n3cc(C(N)CC(C)C)nn3)CC2)n1 (some centres undefined),101,.,.,21,150*,.
CC(=O)Nc1ccc(S(=O)(=O)Nc2nc3ccccc3nc2Nc2ccc3ccccc3c2)cc1,119,i,i,-1,97,6
COc1cc(C(=O)Nc2ccc3c(c2)nc(C)n3C)cc(OC)c1OC,102,6.5*,i,2,107,-3
Cc1cc(=O)oc(C)c1C(=O)Nc1cccc2nonc12,105,i,i,4,104,324*
SMILES,MEKK3 PB1 HTS,CHT allo act,CHT inh,MEKK2mut PB1 HTS,MEKK2 WT-MEK5,Mot1-301 SUMO
CCOC(=O)c1nn(-c2ccccc2)c(=O)c2c(N)scc12,102,i,i,6,105,332*
CN1CCN(c2ncnc3c2[nH]c2ccc(F)cc23)CC1,100,i,i,8,106,8
O=C(COc1coc(CN2CCN(c3ccccc3)CC2)cc1=O)NC1CCCC1,.,i,i,.,.,4
CCC(OC(=O)c1nsc(Cl)c1Cl)C(=O)NC(C)(C)C (centres undefined),104,i,i,18,12*,-1
CCn1cc(/C=C(\NC(=O)c2ccccc2Cl)C(=O)N2CCOCC2)c2ccccc21,100,i,i,-2,97,-14
Cc1noc(C)c1COC(=O)c1cc(F)c(F)cc1Cl,103,i,i,4,105,0
Cc1ccc(C(=O)NCCN2C3=NC[C@H](C)N3C[C@H]2Cc2ccc(O)cc2)cc1Br,98,i,i,9,114,-5
CC(NC(=O)COc1cccnc1[N+](=O)[O-])c1ccc(Cl)cc1 (centres undefined),99,i,i,-6,94,16
CCCCCC1(C)NC(=S)N(c2ccccc2)N1 (centres undefined),106,i,i,3,101,300*
Cc1cc(C)cc(C(=O)Oc2coc(CSc3nnc(NC(=O)C4CC4)s3)cc2=O)c1,109,i,i,29,120,6
COc1ccc(NC(=O)CC(Cc2ccccc2)C(=O)O)cc1 (centres undefined),92,i,i,-8,90,282*
Cc1nnc(SCCn2c(N3CCC(Cc4ccccc4)CC3)nc3c2c(=O)[nH]c(=O)n3C)s1,113,i,i,1,104,8
CCOC(=O)C1=C(C)OC(N)=C(C#N)C1c1ccc(C)s1 (centres undefined),102,i,i,-1,97,515*
c1ccc2oc(NC3=NCN(C4CCCCC4)CN3)nc2c1,98,i,i,4,93,15
C(C#CCCCCCCCCC[n+]1ccccc1)#CCCCCCCCCC[n+]1ccccc1,112,7.6*,i,56*,274*,143
Cc1ccc(C)c(OCc2cc(C(=O)NC3CCN(Cc4ccccc4)CC3)no2)c1,106,i,i,11,135*,21
Cc1ccc(NC(=O)C(=O)NCCCN2CCCC2=O)cc1,.,i,i,.,.,433*
CC(=O)NC/C(C)=N\Nc1ccc([N+](=O)[O-])cc1,100,i,i,-7,91,279*
Cc1ccc(NC(=O)c2ncc(Cl)c(Cl)c2Cl)cc1C,96,i,i,-3,97,-1
